From ChEMBL document CHEMBL3988442, “University of Dundee, Small-Polar-MMV Screening Library” (2021)
The whole screen tested about 38,000 compounds, of which about 1,200 (3.2%) showed an effect of 50% or more. The median lay at about -58%. Only a selection was taken, and strong results are over-represented in it overall.

What follows are compounds tested on Plasmodium falciparum (assay: Calibr Malaria Delayed Death Assay SOP). Conditions: concentration 4.99e-06 (unit not given; other assays of the set use mol/L).
Type: functional, organism-based
Design: scale not given: in the data most compounds retested in dose-response had high values

Row | Compound | Percent Effect
1 | Cc1cncc(C2CCCN(CC3CCC3)C2)n1 (stereo not given) | -16.18%
2 | O=C(CNC(=O)C1(c2ccc(F)cc2F)CCC1)Nc1ccccn1 | -17.94%
3 | CCN(CC)c1ncnc2c1CCN(c1ccc(C)nn1)CC2 | -148.5%
4 | Cc1ccc(CN2CCCC3(CCN(Cc4ccoc4)CC3)C2)cc1.O=C(O)C(F)(F)F.O=C(O)C(F)(F)F | 79.2%
5 | CS(=O)(=O)c1ccccc1-n1cc(NC(=O)CC2C=CCC2)cn1 (stereo not given) | -87.45%
6 | O=c1[nH]nc2c(S(=O)(=O)N3CCCCC3)cccn12 | -53.1%
7 | COc1cnc(N2CC(N3CCOCC3)C2)nc1-c1ccnn1C | 75.52%
8 | COC1CCN(CCNC(=O)NC(C)c2cccc(Cl)c2)CC1 (stereo not given) | 23.1%
9 | C=C/C=c1\c(=C/C)oc2c(NCc3ccccc3)ncnc12 | -45.75%
10 | COCc1ncc(-c2nccn2CCS(C)(=O)=O)cn1 | -109%
11 | CC(C)c1ccc(NC(=O)c2ncc(C(N)=O)cc2Cl)cc1 | -172.5%
12 | COCCN1C[C@@H]2[C@@H](OC)CCN(Cc3cccs3)[C@@H]2C1.O=C(O)C(F)(F)F.O=C(O)C(F)(F)F | 66.16%
13 | COc1ccc(F)c(CN2CCCC3(CCN(C(=O)CSC)C3)C2)c1 (stereo not given) | -70.9%
14 | Cc1ccccc1CN(Cc1ccc(S(C)(=O)=O)cc1)CC(C)C | -26.42%
15 | CCN(CC)CCNS(=O)(=O)c1cccc(CSC)c1 | 83.08%
16 | CCCn1ccnc1CN1CCC(O)(CN2CCCCC2)C1 (stereo not given) | 17.5%
17 | Fc1ccc(CN2CCCC(Cn3cncn3)C2)c2ncccc12 (stereo not given) | -5.261%
18 | Cc1cccc(NC(=O)c2[nH]nc(C(C)C)c2Br)n1 | 55.91%
19 | O=C1NCCCC12CCN(S(=O)(=O)N1CCOCC1)C2 (stereo not given) | -32.12%
20 | COCCCNC(=O)N1CCC(CNC(=O)c2cnn(C)c2)CC1 | -42.86%
21 | Cc1nc(CN2CCCC23CCN(c2nc4ccccc4s2)CC3)co1 | 8.403%
22 | Cc1nn(C)c2c(N3CCC(C)CC3)nc(C3CC3)nc12 | -7.534%
23 | CCn1cnnc1C1CCN(C(=O)c2cc(C)c(C)s2)CC1 | -85.96%
24 | CCN1Cc2nc(OC)c(CNC(=O)C3CCCN(C)C3)cc2C1=O (stereo not given) | -47.23%
25 | CCOCCN1CCN(CC(O)c2ccc(C(F)(F)F)cc2)CC1 (stereo not given) | 21.93%

Row | Compound | Percent Effect
26 | Cn1ccc2ccc(C(=O)N3CCN(C(=O)OC(C)(C)C)CC3)cc21 | 4.042%
27 | O=C(NCC(=O)N1CCCCC1)c1sccc1C1CC1 | -52.19%
28 | O=C(C1CC2(CCNCC2)CN1)N1CCN(c2ccccc2)CC1 (stereo not given) | -125.3%
29 | O=C(CCN1CCCC1c1cccc(F)c1)N1CCc2sccc2C1 (stereo not given) | 40.53%
30 | CNc1nnc(SCc2nnc(C(C)(C)C)o2)s1 | -74.95%
31 | CC(=O)Nc1nc(C2CCN(C(=O)c3ccncc3)CC2)cs1 | 10.73%
32 | O=C1NCC2(CCCN(C(=O)c3c[nH]nc3C3CCCCC3)C2)O1 (stereo not given) | -117.3%
33 | CCCn1ccnc1CN1CCCC(O)(CN2CCCC2)C1 (stereo not given) | -81.98%
34 | CC(C)CN(Cc1ccccn1)Cc1ccccc1C(=O)O | -129.3%
35 | CN1CC(=O)N(c2ccccc2)CC12CCN(C(=O)c1cnccn1)C2.O=C(O)C(F)(F)F (stereo not given) | -66.28%
36 | CN(C)S(=O)(=O)N1CC[C@]2(O)CCN(Cc3cccc(F)c3)C[C@@H]2C1 | 18.33%
37 | O[C@@]1(CN2CCN(Cc3ccncc3)CC2)CCCN2CCCC[C@@H]21 | -71.07%
38 | Cc1ccoc1C(=O)N1Cc2c(CN3CCCCC3)nn(C)c2C1.O=CO | -35.59%
39 | CC(c1cccnc1)N1CCN(CCO)CC1 (stereo not given) | -98.51%
40 | O=C(CCc1nnc2ccccn2c1=O)NCc1cccnc1 | -35.93%
41 | Cc1nc(CO[C@@H]2CC[C@H]3[C@H]2OCCN3Cc2cccnc2)cs1.O=C(O)C(F)(F)F.O=C(O)C(F)(F)F.O=C(O)C(F)(F)F | -25.46%
42 | COCCc1noc(CN2CC(Cc3ccccc3)CC2=O)n1 (stereo not given) | -62.6%
43 | Cn1cccc1C(=O)NC(C)(C(N)=O)c1cccc(Cl)c1 (stereo not given) | -31.46%
44 | COc1ccc2c(c1)C(NCCc1ncc(C)s1)CCCO2 (stereo not given) | -37.71%
45 | O=C(c1cnccn1)N1CCCC(c2cccc(-n3ccnc3)n2)C1 (stereo not given) | -38.64%
46 | Cc1ccc(S(=O)(=O)N2CCC(N3CCCCC3)CC2)cc1C | 64.64%
47 | CN(CC(=O)Nc1cccc(F)c1)Cc1nc(N)nc(N(C)C)n1 | -117.7%
48 | CCNc1ncc2c(n1)CN(c1ccc(OC(F)(F)F)cc1)C2=O | 14.47%
49 | CCC(NCc1ccccc1Cl)c1ccccc1OCC(=O)NC (stereo not given) | 73.2%
50 | Cc1cc(NC(=O)N2CCCC2C(C)(C)O)c2ncccc2c1 (stereo not given) | -22.81%

Row | Compound | Percent Effect
51 | CSCc1cccc(S(=O)(=O)NCCO)c1 | -54.99%
52 | CCN(CC)S(=O)(=O)c1ccc2c(c1)N(Cc1ccncc1)C(=O)CS2 | -124.7%
53 | O=C1c2cnc(N3CCCCC3)nc2CN1c1ccc2c(c1)OCO2 | -196%
54 | CN1CCN(S(=O)(=O)NCC2COc3ccccc3C2)CC1 (stereo not given) | -15.69%
55 | CCOC(=O)N1CCC2(CCCN(C3CCOCC3)C2=O)C1 (stereo not given) | -44.33%
56 | C1CCN(CCOC2CCNCC2)CC1 | -37.31%
57 | CSc1ccc(OCCN2CCNC(=O)CC2)cc1 | -70.99%
58 | COCC(=O)N1CCC2(CCN(Cc3ccc(C)cc3)CC2)CC1.O=C(O)C(F)(F)F | -23.78%
59 | COc1cccc(OCC(=O)N(C)c2cccnc2)c1 | -135.2%
60 | CCN(CC)CC1CN(CCc2ccccc2)Cc2nccn2C1.O=C(O)C(F)(F)F.O=C(O)C(F)(F)F (stereo not given) | 57.03%
61 | CCNC(=O)[C@@H]1C[C@H](N)CN1c1cc(C(F)(F)F)nc(N(C)C)n1 | 19.6%
62 | CC(C)(C)c1n[nH]c(C2CN(C(=O)Cn3ccccc3=O)CCO2)n1 (stereo not given) | -54.87%
63 | Cc1nnc(C2CCN(C(=O)c3ccsc3)CC2)s1 | -17.33%
64 | COc1ccc(C(CC(=O)O)NC(=O)CCc2cccs2)cc1OC (stereo not given) | -100.1%
65 | CC1CN(c2ncccc2C(=O)N[C@@H]2CCCc3ccccc32)CCN1 (stereo not given in full) | 43.77%
66 | CC(=O)c1ccc(Nc2nc(N)nc3c2nc(C)n3C)cc1 | -204.1%
67 | CCc1nc(C2CCCN2Cc2cnc(C)cn2)no1 (stereo not given) | -15.63%
68 | CC(=O)N1CCN(C[C@H]2CC[C@@H](Cc3ccc4ncccc4c3)O2)CC1 | -19.65%
69 | O=C(CC1CCCO1)NCCCC(=O)Nc1ccc(Cl)cc1 (stereo not given) | -29.37%
70 | Cc1cc(C(=O)N2CC(O)CO2)c2cccc(C)c2n1 (stereo not given) | -103.4%
71 | COC(C)(CNS(=O)(=O)c1cn(C)cn1)c1ccccc1F (stereo not given) | -43.86%
72 | CC(NCc1ccc(OCC(N)=O)cc1)c1ccc(Cl)cc1.Cl (stereo not given) | 12.76%
73 | CCn1nc2c(cc1=O)CN(Cc1nc(CCOC)no1)CC2 | -158.3%
74 | Cc1nccc(-c2cccc(NCC(=O)NCC(=O)N3CCCC3)c2)n1 | -89.65%
75 | CC(C)Oc1ncnc2c1CCN(Cc1ccco1)CC2.O=C(O)C(F)(F)F | 60.03%

Row | Compound | Percent Effect
76 | CC(C)c1nn(C)c(N2CCOCC2)c1CNCc1cscn1 | -74.61%
77 | CC(C)c1nccn1C1CCCN(C(=O)c2nccnc2N)C1 (stereo not given) | -27.69%
78 | CCN1CCCC(CNC(=O)CCc2ccc(OC)c(F)c2)C1 (stereo not given) | -76.38%
79 | Cc1ccc(NCc2cccc3cn[nH]c23)cc1OC1CCOC1 (stereo not given) | 18.44%
80 | Cc1cccc(CN2CCCC3(CCN(CC4CCCO4)CC3)C2)n1.O=C(O)C(F)(F)F.O=C(O)C(F)(F)F (stereo not given) | 42.53%
81 | O=C(CCn1ccc2ccc(Br)cc21)/N=c1\[nH]nc(C2CCCO2)s1 (stereo not given) | -91.4%
82 | CN1CCC2(CC1)CCN(C(=O)c1onc3ccccc13)C2 | -111.7%
83 | Cc1noc(C)c1CN1CCO[C@H]2CN(Cc3cccc(F)c3)C[C@H]21.O=C(O)C(F)(F)F.O=C(O)C(F)(F)F | -38.58%
84 | O=C(NCc1ccccn1)[C@H]1COC[C@H]2CN(CC3CC3)C[C@H]21.O=C(O)C(F)(F)F.O=C(O)C(F)(F)F | -42.42%
85 | CCn1cc(CNC2CCN(c3cccc(Cl)c3)C2)cn1 (stereo not given) | 17.81%
86 | CN(CCCc1ccccc1)C(=O)c1ccccc1NCC(=O)O | -16.6%
87 | N#Cc1cc(Cn2cnc(C3CCC3)cc2=O)ccc1F | -42.13%
88 | CC(C)Nc1nc2c(c(NC3CC3)n1)CCN(Cc1nccn1C)CC2.O=C(O)C(F)(F)F | 75.38%
89 | CCOCC1CN(C(=O)c2cccn2C)Cc2cnn(CC3CC3)c21.O=C(O)C(F)(F)F (stereo not given) | 56.84%
90 | CN1CCC2(CC1)OC(C(=O)NCc1cccnc1)Cn1ccnc12 (stereo not given) | -146%
91 | O=C(COCCOc1ccccc1)NC1CCN(c2ccccn2)CC1 | -45.63%
92 | CSCC(=O)NC1(c2cccc(Cl)c2)CC1 | -138.1%
93 | O=C(O)C(F)(F)F.O=C(c1c[nH]cn1)N1CCC(F)(F)C2(CCN(c3ncccn3)C2)C1 (stereo not given) | -29.78%
94 | Cc1[nH]ncc1C(=O)N1CCCC1c1noc(C2CC2)n1 (stereo not given) | -58.86%
95 | CCOCC1CN(S(=O)(=O)C2CC2)Cc2ncn(CC3CC3)c21 (stereo not given) | -12.84%
96 | Cc1cc(C(=O)N2CCn3cc(CN(C)C)nc3C2)no1 | -39.89%
97 | COc1ccccc1C(=O)Nc1c(F)c(C(=O)N2CCCC2)nn1C | -139.8%
98 | O=C(Nc1cnn(Cc2ccc(F)cc2Cl)c1)C1CC1 | -1.724%
99 | Cc1ccc(CNC(CN2CCN(C)CC2)c2ccccc2)cc1C (stereo not given) | -112.6%
100 | COCCn1cnc2ccc(NC(=O)CCCn3cccn3)cc2c1=O | -21.82%
